Our source for the Potency values is PubChem BioAssay AID493168 (National Center for Advancing Translational Sciences (NCATS), 2011).

Inconclusive results are not listed. A call without a number means that no potency is given here. Active and inactive are the calls of the source. Calls follow the shape of the dose curve; as a rule, active = well fitted inhibition curve with a large enough effect; inconclusive = small, poorly fitted or top-dose-only effect, or effect the other way; inactive = flat fitted curve, though single readings scatter.
Potency is read from the fitted curve at half-maximal effect.

Ubiquitin carboxyl-terminal hydrolase 2 (Homo sapiens), sequence (O75604 whole entry, looked up): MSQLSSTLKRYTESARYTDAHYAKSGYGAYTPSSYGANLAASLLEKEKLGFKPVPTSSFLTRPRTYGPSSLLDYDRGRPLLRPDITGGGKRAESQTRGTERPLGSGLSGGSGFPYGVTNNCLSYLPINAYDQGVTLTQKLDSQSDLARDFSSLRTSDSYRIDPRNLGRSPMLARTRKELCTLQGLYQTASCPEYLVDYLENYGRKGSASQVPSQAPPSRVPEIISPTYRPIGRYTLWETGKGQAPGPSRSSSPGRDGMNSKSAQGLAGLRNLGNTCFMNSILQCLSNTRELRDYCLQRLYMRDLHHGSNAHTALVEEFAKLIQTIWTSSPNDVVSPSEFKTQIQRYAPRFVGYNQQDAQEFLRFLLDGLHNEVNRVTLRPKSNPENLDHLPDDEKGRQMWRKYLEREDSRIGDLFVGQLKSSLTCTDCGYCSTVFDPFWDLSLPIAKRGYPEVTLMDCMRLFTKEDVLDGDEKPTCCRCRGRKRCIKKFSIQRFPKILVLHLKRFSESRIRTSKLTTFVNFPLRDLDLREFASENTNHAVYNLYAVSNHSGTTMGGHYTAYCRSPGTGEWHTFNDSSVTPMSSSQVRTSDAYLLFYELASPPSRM

This assay deals with Ubiquitin carboxyl-terminal hydrolase 2 (Homo sapiens) (UniProt O75604). In words: Confirmation Assay for Inhibitors of Ubiquitin-specific Protease USP2a Using CHOP2 as the Reporter. Also: nearly all actives have a fitted effect of over 55% in size. Particulars: USP2 core, Ub-CHOP2 coupled reporter fluorescence; series mostly up to 38.3 µM. From the text:
NIH Molecular Libraries Probe Centers Network [MLPCN] NIH Chemical Genomics Center [NCGC] MLSCN Grant: XO1-MH079852-01 PI Name: Nicholson, Ben. Progenra Inc, Malvern, PA NCGC Assay Overview: Homeostasis of cellular proteins is maintained through a combination of synthesis and degradation. The pathway that accounts for the majority of protein degradation is the ubiquitin-proteasomal pathway. Ubiquitin (Ub) is highly conserved in all cells and the generation of a multi-Ub chain typically targets proteins for degradation by the proteasome. However, ubiquitination is highly reversible and dynamic. Deubiquitination, the reverse process, is catalyzed through the action of enzymes referred to as isopeptidases or deubiquitinating enzymes (DUBs). This group of enzymes is collectively responsible for maintaining adequate pools of free ubiquitin and regulating the ubiquitination status of cellular proteins. The class of DUBs referred to as the ubiquitin-specific proteases (USP) family functions endoproteolytically to cleave Ub chains from a wide range of protein substrates. USP2a deubiquitinates fatty acid synthase (FASN) which has recently been identified as an emerging oncology target. To identify inhibitors of USP2a a cell-free assay was employed. […] The reporter enzyme chosen is an […] called CHOP2, which is activated when the Ub is cleaved by USP2. The free and now activated reporter can subsequently act on its reporter substrate. Thus, this coupled assay gives a fluorescent read-out at excitation/emission wavelengths of 485/531. The assay was developed by Progenra, Inc. and has been licensed for sale by LifeSensors, Inc. as Ub-CHOP2-Reporter-Kit (#PR1101).
NCGC Assay Protocol Summary: The assay buffer, prepared fresh at the day of the assay, contains 20mM Tris-HCl pH 8.0, 2mM CaCl2, 2mM beta-Mercaptoethanol, 0.05% CHAPS. 3ul of 20nM (10nM final) USP2 core, which is stored on ice, is dispensed into a medium-binding black solid Kalypsys 1,536 well plate using the Kalypsys dispenser. The assay plate is then pinned with 23nL compound with the Kalypsys pintool in columns 5-48. The controls are pinned as follows: column 1 two-fold dilutions of 2M NEM in duplicate; column 2 2M NEM (final concentration 38.2mM); column 3&4 DMSO. The assay plate is incubated at RT for 30min. Subsequently, 1.5uL of 100nM (25nM final) Ub-CHOP2 and 1.5uL of 100nM (25nM final) Reporter Substrate (both stored on ice and protected from light) were dispensed into the plate using the Kalypsys dispenser. Plates were read after 60min RT incubation on a ViewLux (Perkin Elmer) plate reader using the following wavelengths Ex 485nm /Em 531nm. Data were normalized to the to AC100 inhibition (NEM). Concentration-response curves were fitted to the normalized data and the concentration-response curves were then classified based on curve quality (r2), response magnitude and degree of measured activity. The time zero reading was used to flag fluorescence artifacts. Keywords: ubiquitination, deubiquitination, proteases, profluorescent, MLSMR, MLPCN, NIH Roadmap, qHTS, NCGC
As to `O=C(Nc1nc(-c2ccco2)c(-c2ccco2)s1)C1CC(=O)N(c2ccc3c(c2)OCCO3)C1` (stereo not given), the Potency is 10.4 µM (active).

Take `O=C(c1ccc(CS(=O)(=O)c2ccc(Br)cc2)o1)N1CCCC1`: the Potency entry is “inactive”.

Regarding `CSCCC(NC(=O)c1cc(C(C)(C)C)oc1C)C(=O)O` (stereo not given), the Potency entry is “inactive”.

Turning to `COc1ccc(NC(=O)CSc2nc3sc(C)cc3c(=O)n2C)c(OC)c1`, the Potency result was “inactive”.

`CS(=O)(=O)c1ccc(C(=O)Nc2nc(-c3ccco3)c(-c3ccco3)s2)cc1`: the Potency result was “inactive”.

As for `Cn1nc(CC(=O)NCc2ccc(F)cc2)c2ccccc2c1=O`, the Potency entry was “inactive”.

Take `Cc1ccc2nc(NCCCNC(=O)c3cnccn3)c(C#N)cc2c1`: the Potency entry was “inactive”.

On to `O=c1/c(=C/c2ccco2)sc2n1CN(c1cccc(Br)c1)CN=2`, for which the Potency result was “inactive”.

For `CC1(C)CC(=O)C2=C(C1)N(Cc1ccco1)C(=O)NC2(C(F)(F)F)C(F)(F)F`, the Potency entry was “inactive”.

With `Nc1c(C(=O)NC2CC2)sc2nc3c(c(-c4ccco4)c12)CC/C3=C/c1ccco1`, the Potency was 7.36 µM (active).

Turning to `COC(=O)c1ccc(NC(=O)CSC2=Nc3ccccc3C3CC=NN23)cc1` (stereo not given), the Potency result is “inactive”.

For the molecule `Cc1ccc2[nH]c(=O)c(COC(=O)c3ccccn3)cc2c1`, the Potency entry was “inactive”.

As to `NS(=O)(=O)c1ccc(NC(=O)CN2CCCCC2)cc1`, the Potency result was “inactive”.

For the molecule `CCCCNC(=O)Nc1ccccc1C(=O)NCc1ccco1`, the Potency entry is “inactive”.

For the molecule `O=C(NC(=S)N1CCCc2ccccc21)c1ccc([N+](=O)[O-])cc1`, the Potency result was “inactive”.

In the case of `COc1ccc(-c2nnn(CC(=O)N3CCOCC3)n2)cc1`, the Potency entry was “inactive”.

In the case of `Cc1cc(=O)oc(C)c1C(=O)NCCc1ccccc1`, the Potency entry was “inactive”.

In the case of `Cc1ccc(C(=O)N(C)CC(=O)Nc2cccc(C)c2C)o1`, the Potency result is “inactive”.

As to `COc1ccc2cc(CN(C(=O)Nc3ccccc3)C3CCCC3)c(=O)[nH]c2c1`, the Potency result is “inactive”.

Turning to `CC1CCc2c(sc3nc(CN4CCOCC4)nc(NS(=O)(=O)c4cccc([N+](=O)[O-])c4)c23)C1` (stereo not given), the Potency result is “inactive”.

Regarding `COc1ccc(CC(NC(C)=O)C(=O)NC2CCN(c3nc(C)cc(C)c3C#N)CC2)c(OC)c1` (stereo not given), the Potency result was “inactive”.

Take `Cc1ccc(S(=O)(=O)N2[C@@H](c3ccc(C(C)(C)C)cc3)C(C(=O)O)=CC[C@H]2c2ccc(C(C)C)cc2)cc1`: the Potency is 9.27 µM (active).

Take `CCOc1ccccc1C(=O)N[C@H](C(=O)Nc1ccc(OC)c(S(=O)(=O)N2CCOCC2)c1)C(C)C`: the Potency entry was “inactive”.

Regarding `COc1ccc(O)c(-c2cc(-c3ccc(F)cc3)n[nH]2)c1`, the Potency result was “inactive”.

On to `O=C(O)CCn1c(C2CCCCC2)nc2ccccc21`, for which the Potency entry is “inactive”.

Turning to `Cc1ccc(C)c(OCC(=O)Nc2cc(NC(=O)COc3cc(C)ccc3C)cc(C(=O)O)c2)c1`, the Potency result is “inactive”.

Regarding `O=C(CSc1ccc(Br)c2cccc(Cl)c12)Nc1ccc(S(=O)(=O)Nc2nccs2)cc1`, the Potency was 9.27 µM (active).

Regarding `COc1ccc(NC(=O)c2cc(-c3ccco3)nc3ccccc23)cc1S(=O)(=O)N1CCOCC1`, the Potency was 18.5 µM (active).

Take `Nc1c(C(=O)Nc2ccc3c(c2)OCCO3)nnn1CCc1ccccc1`: the Potency result was “inactive”.

Regarding `CN1CCN(CCC(=O)N/N=C/c2cc([N+](=O)[O-])ccc2O)CC1`, the Potency result was “inactive”.

In the case of `C=CC[C@H](CC(=O)N[C@H](CO)Cc1ccccc1)C(=O)N[C@H](COC(=O)[C@@H](CC=C)CC(=O)OC(C)(C)C)Cc1c[nH]c2ccccc12`, the Potency entry was “inactive”.

Turning to `Cc1ccc2[nH]c(C)c(CCNC(=O)c3cc4cc([N+](=O)[O-])ccc4oc3=O)c2c1`, the Potency result was “inactive”.

With `Cc1nc2cc3ccccc3cc2c(=O)[nH]1`, the Potency result is “inactive”.

Regarding `C#CCOCCOCCOCCNc1nc(N2CCN(C(=O)CCCCCCCCCCNC(=O)Cn3cc(CCCCCN)nn3)CC2)nc(N2CCN(C(=O)CCCCCCCCCCNC(=O)Cn3cc(CCCCCN)nn3)CC2)n1`, the Potency is 10.4 µM (active).

In the case of `Cc1ccc(-c2nc(N/N=C/c3ccncc3)c3ccccc3n2)cc1`, the Potency entry is “inactive”.

Take `CCC(C)NC(=O)CSC1=Nc2ccccc2C2=NC(c3ccccc3)C(=O)N12` (stereo not given): the Potency entry was “inactive”.

For `O=C(O)c1cccc(-n2cccc2/C=C2/NC(=O)N(c3ccc(Cl)cc3)C2=O)c1`, the Potency is 9.27 µM (active).

As to `COc1cccc(-c2csc3nnc(SCC(=O)NCc4cccs4)n23)c1`, the Potency entry is “inactive”.

Regarding `CSc1cccc(NC(=O)c2ccccc2N(C)S(C)(=O)=O)c1`, the Potency result was “inactive”.

`COc1ccc(C(=O)COC(=O)c2ccccc2O)c(OC)c1`: the Potency entry was “inactive”.
